Assay results: PubChem BioAssay AID1508608 (The Scripps Research Institute Molecular Screening Center, 2020)
Among all 2,300 compounds or so, about 20 (0.9%) were called active. The sample as a whole holds a higher share of actives than the screen did. A number with no mark means an inactive call.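 The calls were made as follows: active = mean activation across replicates above 26.72%, the hit cutoff set for this confirmation screen; inactive = the rest.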

These compounds were tested against G-protein coupled receptor 151 (Homo sapiens) (UniProt Q8TDV0) (assay: GPR151 agonism via beta-arrestin recruitment – cell-based, PathHunter beta-arrestin, luminescence, set 2, confirmation (AID 1508608;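 also: 0% = plate median of compound wells and 100% = EA reagent high control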)). Settings: GPR151 PathHunter beta-arrestin cells, 90 min, at 11.2 µM, hits give high values, 100% = signal from added EA reagent.
G-protein coupled receptor 151 (Homo sapiens), sequence (Q8TDV0 whole entry, looked up): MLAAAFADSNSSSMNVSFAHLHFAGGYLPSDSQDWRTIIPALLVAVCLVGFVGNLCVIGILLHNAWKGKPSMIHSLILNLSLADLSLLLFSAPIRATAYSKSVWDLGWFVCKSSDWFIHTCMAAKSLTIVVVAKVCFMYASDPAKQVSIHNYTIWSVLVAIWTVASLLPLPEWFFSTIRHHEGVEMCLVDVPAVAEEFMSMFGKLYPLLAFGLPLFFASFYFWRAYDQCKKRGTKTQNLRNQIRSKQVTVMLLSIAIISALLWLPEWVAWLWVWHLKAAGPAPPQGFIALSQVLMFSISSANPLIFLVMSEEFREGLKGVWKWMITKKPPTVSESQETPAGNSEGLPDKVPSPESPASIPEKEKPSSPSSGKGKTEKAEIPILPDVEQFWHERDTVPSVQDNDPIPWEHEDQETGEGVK

SMILES	activation
S=c1[nH]nc(OCc2ccc(Cl)cc2Cl)n1-c1ccccc1	-1.15%
Cc1ccc(-c2nc3ncccn3c2NC2CCCCC2)o1	-5.26%
COc1ccc(-c2nc(Nc3ccc(C)c(Cl)c3)c3ccccc3n2)cc1OC	12.1%
O=S(=O)(c1ccc(-c2csc(=Nc3cccc(Cl)c3)n2CCCO)cc1)N1CCCCC1	14.5%
CC1CCCCC1NS(=O)(=O)c1ccc2c(c1)CCN2C(=O)C1CC1 (configuration not stated)	-8.17%
O=C(NCCc1nnc2n1CCN(Cc1ccccc1-c1ccco1)CC2)C1CCCO1 (configuration not stated)	-0.22%
Cc1sc2c(c1C)c(=O)n(CCc1ccccc1)c(=O)n2CC(N)=O	-0.97%
COc1ccc(NC(=O)C(C)N(c2ccc(Oc3ccccc3)cc2)S(C)(=O)=O)cc1 (configuration not stated)	1.83%
N=C(N)SCc1csc2c1CCCC2	1.33%
CC(C)C[C@@H]1NC(=O)[C@H]2CN(Cc3cn(C)nc3-c3ccccc3)CCN2C1=O	3.84%
O=C(NCCC12CC3CC(CC(C3)C1)C2)c1cc([N+](=O)[O-])ccc1N1CCOCC1	6.89%
COc1ccccc1OCC(=O)n1nc(C)cc1C	-1.85%
O/N=C(\C=N\O)C12CC3CC(CC(C3)C1)C2	-1.69%
CCOc1ccc(/C=N/NC(=O)c2ccccc2OC(C)C)cc1O	-4.49%
COC(=O)c1cc(Nc2ncnc3c2cnn3-c2ccc(Cl)cc2)cc(C(=O)OC)c1	5.3%
COC(=O)C1=C(C)NC(=O)NC1c1cc(OC)ccc1OC (configuration not stated)	0.35%
CNc1nc2c(-c3ccc(Cl)cc3)nnn2c2ccccc12	16.9%
Cc1nn(-c2ccccc2)c(Cl)c1/C=N\O	1.25%
Cc1cccc(-c2nc3ccccc3c(=O)n2Cc2ccccc2C)c1	1.61%
CCN(CC(=O)N1CCCCC1)S(=O)(=O)c1ccc(Cl)cc1	-5.3%
Cc1noc(C)c1S(=O)(=O)N1CCC(C(=O)N2CCCCC2C)CC1 (configuration not stated)	-1.12%
O=C(O)c1c(CNCCCSC2CCCCC2)c2ccccc2n1Cc1ccccc1	3.46%

SMILES	activation
CCC(C)NC(=O)c1cc(=O)[nH]c2ccc(Br)cc12 (configuration not stated)	88.5% (active)
Nc1ccccc1-c1nnn(CC(=O)Nc2ccc(Cl)cc2)n1	-3.19%
CCC(C)NC(=O)c1cc2c(=O)oc3ccccc3c2s1 (configuration not stated)	1.06%
Cn1c(=O)oc2cc(S(=O)(=O)N3CCCC(C(=O)N4CCOCC4)C3)ccc21 (configuration not stated)	11.4%
O=C(NCCc1ccccc1)c1cc(S(=O)(=O)N2CCOCC2)ccc1F	-1.01%
CCn1c(=S)sc2c(=O)[nH]c(C)nc21	-7.13%
Cc1ccc(COc2cccc3c2CCN(C)C3=O)cc1	-4.68%
COCCCNC(=O)c1csc2c1CCCC2	-6.29%
CCOc1ccc(NC(=O)/C(C#N)=C/c2c[nH]c3ccccc23)cc1	1.37%
CN1CCN(c2cc(-c3cn[nH]c3)ccc2NC(=O)Cc2cccc(Cl)c2)CC1	35.5% (active)
Cc1ccc(NC(=O)c2ccccc2F)c(Br)c1	-2.79%
CCCc1[nH]n(-c2ccc(F)cc2)c(=O)c1C=Nc1ccc(OCC)cc1	-1.39%
CN(C)c1ccc(CNCCC2CCOC(C)(C)C2)cc1 (configuration not stated)	0.83%
O=C(CSc1nc(-c2ccccc2)cn1-c1ccccc1)Nc1ccccc1Cl	6.36%
Cn1ncc2c(NCCc3ccc(Cl)cc3Cl)ncnc21	27.9% (active)
CCOc1ccc(-c2cc(C(=O)N/N=C/c3ccc(O)c(OCC)c3)[nH]n2)cc1	-0.84%
Cc1nnc(Nc2cccc(F)c2)[nH]c1=O	-3.86%
CCOC(=O)C1=C(C)N=c2s/c(=C\c3cc([N+](=O)[O-])ccc3N3CCOCC3)c(=O)n2C1c1ccc(OC)c(OC)c1 (configuration not stated)	0.23%
CCN(CC)S(=O)(=O)c1ccc(C(=O)Nc2nc3ccc([N+](=O)[O-])cc3s2)cc1	2.56%
Cc1cccc(NCC(=O)N/N=C/c2ccccc2O)c1	-1.08%
CCCCc1ccc(C(=O)N/C(=C\c2ccc(C)cc2)C(=O)Nc2ccc([N+](=O)[O-])cc2)cc1	-6.88%
CCC(C)NC(=O)CSc1nnc(-c2ccc(C)cc2)c(-c2ccc(C)cc2)n1 (configuration not stated)	6.79%

SMILES	activation
CC(C)CCN1C(=O)C(C)(C)COc2cc(NC(=O)c3ccc4c(c3)OCO4)ccc21	-3.7%
Cc1ccc(-n2ncc3c(=O)n(CC(=O)Nc4cccc(Cl)c4)cnc32)cc1C	-0.5%
COc1cccc(Nc2nc(Nc3cc(C)ccc3C)nc(N3CCOCC3)n2)c1	8.14%
FC(F)(F)c1nc(Nc2ccccc2Cl)sc1-c1ccccc1	4.88%
CN1CCN(C(=O)c2cc3c(=O)[nH]c4ccccc4c3s2)CC1	-2.02%
Cc1cc(Nc2ccc(N3CCOCC3)cc2)nc(Nc2ccc(-n3ccnc3)cc2)n1	17.5%
Cc1ccc(-c2[nH]c(=S)[nH]c(=O)c2C#N)cc1	-2.95%
COc1ccc(CCNC(=O)Cn2ncn3cccc3c2=O)cc1OC	3.19%
CC(=O)Cc1nsc(Nc2ccc(C)c(Cl)c2)n1	3.54%
CCOC(=O)c1ccc(CN(Cc2c(Cl)cccc2Cl)S(=O)(=O)c2cccc([N+](=O)[O-])c2)cc1	0.8%
O=c1c2sc3ccccc3c2n(CCN2CCOCC2)c(=O)n1Cc1ccccn1	1.89%
CCCCc1ccc(C2=N/C(=C\c3ccc(F)cc3)C(=O)N2c2ccc(Cl)cc2C)cc1	-6.96%
CC(C)[C@@H]1NC(=O)[C@@H]2C[C@H](NCc3cn(C)nc3-c3ccccc3)CN2C1=O	-1.25%
C=C(CC(NP(=O)(OCC)OCC)(C(=O)OC)C(F)(F)F)c1ccccc1 (configuration not stated)	1.36%
CC(=O)c1c(C)[nH]c(C(=O)N2CCCC(C)C2)c1C (configuration not stated)	-1.56%
O=C(NCCCN1CCOCC1)/C(=C/c1ccc(-c2cccc(C(F)(F)F)c2)o1)NC(=O)c1ccc(Cl)cc1	23.3%
CCCOc1ccc(C2C3=C(CC(C)(C)CC3=O)N(CC(=O)O)C3=C2C(=O)CC(C)(C)C3)cc1OCC	4.15%
CC(=O)n1nc(-c2ccco2)nc1SCc1ccccc1	2.59%
CC(=O)c1ccc(N2C(=O)c3ccc(Oc4ccc([N+](=O)[O-])cc4[N+](=O)[O-])cc3C2=O)cc1	-8.73%
O=C(CCC(=O)Nc1ccc(F)cc1)N/N=C/c1cccc([N+](=O)[O-])c1	4.76%
CC(C(=O)O)n1ncn2cccc2c1=O (configuration not stated)	0.45%
O=C1NC(=O)C(=Cc2ccc(-c3ccc(O)c([N+](=O)[O-])c3)o2)C(=O)N1	-2.55%

SMILES	activation
CCC(C)NC(=O)c1ccc(-n2c(=S)[nH]c3ccccc3c2=O)cc1 (configuration not stated)	7.03%
CC(=O)Oc1ccccc1N1C(=O)c2cccc([N+](=O)[O-])c2C1=O	28.3% (active)
CC(=O)NN1C(=O)c2ccc(Oc3ccc4c(c3)C(=O)N(NC(C)=O)C4=O)cc2C1=O	1.35%
COc1cc(Nc2ccnc(Nc3ccc(N4CCOCC4)cc3)n2)cc(OC)c1OC	4.44%
O=C(Nc1ccc(F)cc1)N1CCN(c2ccc3nnc(-c4ccc(F)cc4)n3n2)CC1	-0.4%
CCCCOC(=O)c1ccc(N2C(=O)c3cccc([N+](=O)[O-])c3C2=O)cc1	-3.4%
Cc1cc(Nc2ccc3c(c2)OCO3)nc(Nc2ccc(N3CCOCC3)cc2)n1	12.3%
COc1cccc(CC(=O)NCC2CC(Cc3ccc(F)cc3)=NO2)c1 (configuration not stated)	-4.37%
COc1ccc(CC2(C)OC(c3ccc(C)c([N+](=O)[O-])c3)=NN2C(C)=O)cc1 (configuration not stated)	-3.14%
Cc1ccccc1OCC(=O)Nc1ccc(N2C(=O)c3ccc([N+](=O)[O-])cc3C2=O)cc1	6.85%
O=C1CSc2ccc(C(=O)N3CCc4ccccc4C3)cc2N1	-0.36%
CCCCOC(=O)N1CCOCCOCCN(C(=O)OCCCC)CCOCCOCC1	-4.43%
CCC1Oc2ccccc2N(CC(=O)NC2CCCCCC2)C1=O (configuration not stated)	-3.51%
CCOC(=O)c1c(NC(=O)c2ccc(Cl)cc2Cl)sc(C(=O)Nc2ccccc2F)c1C	-10.1%
CC(=O)N1CCc2cc(Br)cc(S(=O)(=O)Nc3ccc(C)cc3C)c21	-9.66%
Cc1ccc(-n2ncc3c(NCc4ccco4)ncnc32)c(C)c1	2.13%
CC(=O)Nc1ccc(NC(=O)c2sc3ccccc3c2Cl)cc1	1%
CC(C)C[C@H]1NC(=O)[C@H]2CN(C(=O)c3cccc(Cl)c3)CCN2C1=O	-3.06%
CCOc1cc(OCC)cc(C(=O)Nc2ccc(Br)cn2)c1	8.34%
O=c1/c(=C\c2ccccc2Cl)sc2nc3ccccc3n12	-1.37%
CCCOC1CCCN(Cc2c(C(=O)N(C)CCc3ccccc3)nc3sccn23)C1 (configuration not stated)	6.38%
